Screening results: PubChem BioAssay, Broad Institute
Rows were chosen to be rich in hits. Some 2.9% of all compounds tested hit in one or more screens of this group.
Vif imaging: inhibitors of HIV Vif; HEK293T cells, Vif self-association by quenched fluorescence, imaging, 24 h; inhibition, % at 7.49 µM; 0.35% of 340,000 active; AID 602346; in the data active = inhibition above about 50%, passing the limit was not always enough; inconclusive = no clear call, values can overlap the other calls; inactive = below about 31%
esBAF inh: inhibitors of esBAF chromatin remodeling in mouse ES cells; reporter increase, % at 12.5 µM; Bmi1-luciferase knock-in reporter, 24 h; 100% = twice the neutral-well signal; 2% of 350,000 active; in the data active = activation above about 40%; inconclusive = no clear call, values can overlap the other calls;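 note: 0% = median of the plate's neutral control wells and 100% = double that signal; a rise in the Bmi1 reporter signal indicates esBAF inhibition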
PvdQ acylase: blocks Pseudomonas aeruginosa PvdQ acylase activity; purified PvdQ acylase, fluorescence plate reader; inhibition, % at 10 µM; 0.063% of 340,000 active; in the data active = inhibition above about 30%, passing the limit was not always enough; inconclusive = no clear call, values can overlap the other calls;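 note: 0% = vehicle neutral wells and 100% = reference inhibitor wells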
Glyco luc inh: N-linked glycosylation inhibition; D54 ERlucT glycosylation luciferase reporter, 24 h; percent of 100 nM tunicamycin response; 0.23% of 360,000 active; reporter increase, % at 12.5 µM;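 active = mean luciferase reporter signal, scaled so untreated is 0 and the glycosylation-blocking control 100, at or above a set limit in every replicate; inconclusive = mean reaches the limit but not every replicate does; inactive = mean below the limit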;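 note: luciferase carries N-glycosylation sites so blocking glycosylation raises the light; 0% = median of neutral control wells and 100% = median of 100 nM tunicamycin wells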
MITF act: activators of MITF-driven TRPM1 promoter activity in SK-MEL-5 cells | SK-MEL-5 TRPM1-promoter luciferase, 24 h; % of positive control, neutral wells = 0 | activation, % at 12.5 µM | 0.75% of 300,000 active;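 active = mean activation of at least 80% with every replicate also reaching 80%; inconclusive = mean reaches 80% but some replicate falls short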;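 note: 0% = neutral control wells and 100% = parthenolide positive control wells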
Wnt act: activates Wnt/beta-catenin signaling in a reporter cell assay | activation, % at 9.35 µM | 1.2% of 300,000 active | activator, plate reader; in the data active = activation above about 30%, passing the limit was not always enough; inconclusive = no clear call, values can overlap the other calls;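 note: 0% = neutral control wells and 100% = positive control wells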
Active calls of the source: *; ? = inconclusive; nt = not tested or not shown.

SMILES	Vif imaging	esBAF inh	PvdQ acylase	Glyco luc inh	MITF act	Wnt act
Cc1ccc(NC(=O)Nc2ncccc2C)cc1	0	nt	8	0	29	30
OCCn1cnc2c(SCc3ccccc3)ncnc21	20	35	5	-8	33	3
NS(=O)(=O)c1ccc(CCNC(=O)CSc2nc3ccsc3c(=O)n2C2CC2)cc1	-1	nt	-8	0	6	-3
O=c1sc2ccccc2n1CCCOc1ccccc1	nt	81*	-9	-4	52	71*
Oc1ccccc1-c1csc(-c2ccccc2)n1	3	77*	15	-3	47	14
Cn1c(N)c(C(=O)N/N=C/c2ccccc2)sc1=S	-1	nt	1	6	nt	-1
COc1ccc(NC(=O)Nc2nccs2)cc1	nt	32	9	12	33	nt
CC1(C)NC(=O)N(CCCCOc2ccc3ccccc3c2Cl)C1=O	-12	53*	-9	-10	47	nt
Cc1noc(C)c1NC(=O)Nc1cccc2c1O[C@H](CN(C)Cc1ccc(C(=O)O)cc1)[C@H](C)CN([C@@H](C)CO)C2=O	nt	-4	nt	nt	nt	nt
Cc1ccc(CSc2nc3ccncc3n2CC(=O)Nc2cc(C)cc(C)c2)cc1	-6	48*	-6	5	35	0
COc1ccc(-c2nn(-c3ccccc3)cc2/C=N/NC(=O)c2ccc(Br)o2)cc1	-12	2	-4	-2	-61	nt
N#CCn1cnc2c(oc3ccccc32)c1=O	-2	10	-4	-1	1	nt
CCS(=O)(=O)N1Cc2ccccc2CC1C(=O)N(C)CC(=O)Nc1cccc(F)c1 (stereo unspecified)	-4	47*	-4	-1	6	-1
O=C(Nc1cccc(Cl)c1)Nc1ccc2nccnc2c1	nt	97*	-8	-4	112*	-1
O=C(O)c1ccc(/C=C2\COc3ccccc3C2=O)cc1	17	4	-11	2	-9	3
COc1cccc(C(=O)N2C[C@@H]3[C@H](c4ccccc42)[C@H](CO)N3C(=O)c2cccc(F)c2)c1	nt	3	nt	nt	nt	nt
COc1ccc(C(C#N)c2ccc(Cl)nn2)cc1 (stereo unspecified)	3	nt	46*	0	7	-2
O=C(/C=C/c1ccccc1)Nc1cccnc1Cl	2	?	-3	0	60	14
COc1cccc(NC(=O)c2ccc(C(=O)c3ccccc3)o2)c1	-4	38	-6	-1	?	37*
O=C(/C=C/c1ccc2c(c1)OCO2)Nc1nc(-c2ccccc2)cs1	nt	17	-4	0	-13	nt
O=C(Nc1cc2c(cc1Br)OCCCO2)c1ccccc1	-5	nt	-8	-3	46	52*
COc1cccc2cc(C(=O)NCc3ccccc3Br)c(=O)oc12	-5	41*	-5	-1	7	9
Cc1nc2ncccn2c1-c1csc(Nc2cccc(C(=O)O)c2)n1	0	6	-13	1	0	1
CC(=O)C1=C(C)OC(N)=C(C#N)C1c1cc([N+](=O)[O-])ccc1Cl (stereo unspecified)	12	-12	-9	29*	-22	0
S=C(S)N1CCCC1	75*	-1	10	-2	9	4
SMILES	Vif imaging	esBAF inh	PvdQ acylase	Glyco luc inh	MITF act	Wnt act
O=C(c1cccnc1)N1C[C@H]2[C@@H](c3ccccc31)[C@@H](CO)N2C(=O)C1CCOCC1	nt	2	nt	nt	nt	nt
O=C(NCc1cccnc1)c1cc(-c2ccccc2)on1	-1	47*	1	1	19	nt
Cc1ccc(/C=C(\C#N)C(=O)NCC2CCCO2)o1 (stereo unspecified)	2	13	0	1	10	78*
Cc1ccccc1-c1ccc2c(c1)O[C@H](CN(C)C(=O)Nc1ccc(F)cc1)[C@@H](C)CN([C@H](C)CO)S2(=O)=O	nt	2	nt	nt	nt	nt
C[C@H](CO)N1C[C@H](C)[C@@H](CN(C)C(=O)Nc2ccccc2)Oc2ncc(-c3ccccc3)cc2C1=O	nt	0	nt	nt	nt	nt
Cc1ccc(/C=C/c2nc3ccccc3[nH]2)o1	-2	nt	9	-6	21	38*
Cc1ccccc1NC(=O)C(=O)c1cn(C)c2ccccc12	9	56*	6	1	41	2
Cc1csc(NC(=O)c2ccoc2C)n1	-9	42*	-8	2	nt	nt
CN(C)C=NC(=O)c1cc(C(=O)c2ccccc2Cl)c[nH]1	2	nt	-1	-2	-10	-1
CSCc1ccc(C(=O)Nc2cccc(C)c2C)cc1	-5	nt	3	-1	112*	34*
c1ccc(-c2cc3nccc(-c4ccccn4)n3n2)cc1	-15	nt	-10	-3	127*	19
Cc1ccc(-c2csc(Nc3ccccn3)n2)cc1	-21	-59	-13	-19	-10	2
CC(=O)c1cccc(OCc2cc(C(=O)N(C)CCC3CCOCC3)no2)c1	-3	52*	-16	0	63	21
CSc1nsc(SCC(=O)Nc2ccc(C(C)=O)cc2)n1	1	48*	-18	-1	37	nt
O=C(Cn1nnc(-c2cccs2)n1)NCc1cccs1	-1	nt	-10	2	10	-1
CCOc1ccc2oc(C(=O)Nc3ccc(C)cn3)c(C)c2c1	-7	85*	nt	1	nt	21
Cc1cnc(NC(=O)C2CCCO2)s1 (stereo unspecified)	4	-7	21	0	14	2
COC(=O)c1ccc(C)c(NC(=O)CN(c2cc(OC)ccc2OC)S(C)(=O)=O)c1	7	4	8	74*	7	nt
Fc1cccc(-c2cc3nc4c(c(N5CCC6(CC5)OCCO6)n3n2)CCCC4)c1	-8	52*	-6	-7	45	nt
C[C@H]1CN([C@@H](C)CO)C(=O)c2cccc(NC(=O)c3nc4ccccc4s3)c2O[C@@H]1CN(C)Cc1ccc(Cl)c(Cl)c1	nt	1	nt	nt	nt	nt
Cc1noc(C)c1S(=O)(=O)Nc1ccc2c(c1)C(=O)N([C@H](C)CO)C[C@@H](C)[C@@H](CN(C)Cc1ccccc1)O2	nt	-2	nt	nt	nt	nt
O=C(Nc1cccc(Cl)c1)N1C[C@H]2[C@@H](c3ccccc31)[C@H](CO)N2C(=O)C1CC1	nt	-2	nt	nt	nt	nt
S=C(c1ccc(-c2ccc(Br)cc2)o1)N1CCOCC1	-5	nt	nt	-7	nt	53*
O=C(Nc1ccc(F)c(Cl)c1)c1cc(C2CCCN(C(=O)CCc3ccccc3)C2)on1 (stereo unspecified)	3	47*	nt	-2	nt	26
N#Cc1cc2c(nc1SCc1ccccc1)CCCC2=O	7	9	21	-3	3	49*
Cc1ccc(S(=O)(=O)Nc2cccc3c2O[C@H](CN(C)C(=O)Nc2cccc4ccccc24)[C@@H](C)CN([C@H](C)CO)C3=O)cc1	nt	11	nt	nt	nt	nt
C[C@H](CO)N1C[C@H](C)[C@@H](CN(C)C(=O)Cc2ccccn2)Oc2ncc(C#C[C@@H](C)O)cc2C1=O	nt	0	nt	nt	nt	nt
CCC1(CC)Nc2ccccc2C(=O)N1c1ccc(OC)cc1	8	nt	-11	-6	42	53*
Oc1ccc(Br)cc1-c1cc(-c2ccc(Cl)cc2)n[nH]1	-3	nt	-10	1	-4	nt
